Drawing on PubChem BioAssay (NCI), this text covers growth for 77 molecules.

SMILES strings stand for the structures. Several values for one entry are separate records, joined by “and”; a condition that tells them apart may be missing. Identical values can stand only once. The panel holds about 83,000 compounds, 20% with a hit somewhere; the sample as a whole holds those more often.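 96-well plates, one dose, 48 hours. Percent growth reported; active if below 10.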 Values without a mark were called inactive. Activity calls are given as the source filed them.

The assay has as its system MDA-MB-468 breast. The experiment in a line: NCI-60 one-dose screen, 48 h (100 = growth as untreated, 0 = no growth, -100 = all killed).

As for `CCC(OC(=O)CC(C)C)c1ccccc1` (stereo not drawn), the growth (10 µM unless noted) is 99.3%. Regarding `CC(=O)C1=C(C)NC(NNC(N)=S)=NC1c1ccccc1` (stereo not drawn), the growth (10 µM unless noted) is 100%.

`S=C(SSC(=S)N(c1ccccc1)c1ccccc1)N(c1ccccc1)c1ccccc1`: under “10 µM unless noted”, the growth is 107%. Take `CC1C(=NC(=O)c2cnccn2)C(C)C(c2ccc(Cl)cc2)NC1c1ccncc1` (stereo not drawn): the growth (10 µM unless noted) is 92.9%. With `C[C@H](C(=O)Nc1ccc(S(N)(=O)=O)cc1)S(=O)(=O)c1ccccc1`, where the note is “10 µM unless noted”, the growth was 102%.

In the case of `CC(N)C(Cc1ccccc1)c1ccc(Cl)cc1` (stereo not drawn), the growth (10 µM unless noted) was 83.1%. As for `CCCCCCCN(CCCCCCC)C(=N)c1ccc(OC)c2ccccc12`, the growth (10 µM unless noted) is -85% (active). As to `COc1ccc(/C=C/c2nc(-c3n[nH]c(=O)n3-c3ccccc3)c3ccccc3n2)cc1`, the growth (10 µM unless noted) was 100%. For the molecule `COc1ccc(/C=C(\C#N)c2cc3ccccc3[nH]2)cc1`, under “10 µM unless noted”, the growth was 17.7%.

Regarding `O=[N+]([O-])c1cnc(N2CCN(CC3CC3)CC2)nc1N1CCN(CC2CC2)CC1`, under “10 µM unless noted”, the growth is 76.9%. As for `CC(=O)C1CCC(C)=CC1=O` (stereo not drawn), the growth (10 µM unless noted) was 116%.

Take `COc1ccc(C(=O)/C=C/c2c(Cl)c3c(c(OC)c2Cl)OCC(=O)N3)cc1`: the growth (10 µM unless noted) is 12.4%. On the same count and under the same terms, under `O=C(N/N=C/c1ccccc1O)c1ccncc1` stands 61%; under `S=C(NCc1ccccc1)N1CCC(CCCC2CCN(C(=S)NCc3ccccc3)CC2)CC1`, 69.1%; under `Nc1nc2ccccc2c2c(=O)c3cccc(Cl)c3sc12`, -0.88% (active). In the case of `O=C(NNc1nccc(Nc2ccc(S(=O)(=O)Nc3ccncc3)cc2)n1)c1ccccc1`, under “10 µM unless noted”, the growth is 116%. As for `O=C(c1ccccc1)c1ccc(O)c2ncccc12`, the growth (10 µM unless noted) was 25.6%. The same measure, in the same setting: as for `CCCCN(CCCC)c1ccc(C(=N)c2ccc(N(CCCC)CCCC)cc2)cc1`, the figure is -92.9% (active); as for `CC(=O)c1cc(C(=O)c2ccc3c(c2)Sc2ccccc2N3)c2cc(C)ccn12`, -3.41% (active). As to `CC(=O)c1cnc(-c2ccccc2)nc1CBr`, under “10 µM unless noted”, the growth is 49.6%. For the molecule `CN1CCN(c2ccc3nc(-c4[nH]ncc4Nc4ncnc5[nH]ccc45)[nH]c3c2)CC1`, the growth (10 µM unless noted) was -55.6% (active). Consider `O=C1N[C@@H]2[C@@H](O)[C@@H](O)[C@H](O)C[C@H]2c2cc3c(c(O)c21)OCCO3`, for which the growth (10 µM unless noted) was -27.2% (active).

Take `Clc1ccccc1/C=C/c1nn2c(-c3ccncc3)nnc2s1`: the growth (10 µM unless noted) is 97.4%. `O=[N+]([O-])c1cccc(C(F)(F)F)c1`: under “10 µM unless noted”, the growth is 101%.

As for `COc1cc(-c2nc(SCCC(C)C)nc(Nc3ccc(S(N)(=O)=O)cc3)c2C#N)cc(OC)c1OC`, the growth (10 µM unless noted) is 42.8%.

For the molecule `CN(Cc1cc(Br)cc(Br)c1O)Cc1cc(Br)cc(Br)c1O`, where the note is “10 µM unless noted”, the growth was -1.21% (active). As for `COc1c(O)c2c3c(c1OC)-c1ccccc1CC3N(S(=O)(=O)c1ccc(C)cc1)CC2` (stereo not drawn), for the setting “10 µM unless noted”, the growth is 37.1%. As for `COc1ccc2nc3cc(Cl)ccc3c(Nc3ccc(N(C)C)cc3)c2c1`, the growth (10 µM unless noted) is 73.7%. Still for that read-out and setting: under `COC(=O)c1nc(-c2ccccc2)oc1S(=O)(=O)n1nc(C)cc1N` stands 59.2%. For `O=C(NNc1nc2cc(F)ccc2n2c(CN3CCC(O)C3)ccc12)c1cnccn1` (stereo not drawn), under “10 µM unless noted”, the growth was -17.3% (active). `O=C(CCCCC[P+](c1ccccc1)(c1ccccc1)c1ccccc1)NC(COC(=O)C(Cl)Cl)(COC(=O)C(Cl)Cl)COC(=O)C(Cl)Cl`: the growth (10 µM unless noted) is 84.4%. As to `Cc1cccc(NC(=O)[C@@H]2c3ccccc3C(=O)N(c3ccc(Cl)cc3)[C@H]2c2ccc(Cl)cc2)n1`, the growth (10 µM unless noted) is 17.7%. Regarding `CCOCc1nc2ccccc2c(=O)[nH]1`, the growth (10 µM unless noted) is 98.7%. On the same count and under the same terms, as for `Cn1c(/C(C#N)=C/c2ccc3ccccc3c2)cc2ccccc21`, the figure is -3.16% (active); as for `CCCCNC(=O)CC1=C(C)/C(=C/c2[nH]c(-c3ccc[nH]3)cc2OC)N=C1C`, 37.9%. For `CC1(C)OC(=O)CC1=O`, for the setting “10 µM unless noted”, the growth is 100%. Regarding `O/N=C/c1cccs1`, the growth (10 µM unless noted) is 106%. Turning to `CC(=O)/C=C/c1ccc(N(CCO)Cc2ccc(C(C)(C)C)cc2)cc1`, the growth is, setting by setting: (10 µM) 73.8%; (100 µM) -71% (active). On to `CC(=O)/C=C/c1ccc(OCc2ccc(C(C)(C)C)cc2)cc1`, for which the growth (10 µM) is 47.7% and the growth (100 µM) is -0.894% (active). Regarding `CCC(=O)c1c(C)[nH]c(C)c1C`, the growth (10 µM unless noted) is 54.4%.

In the case of `CC(=O)/C=C/c1ccc(OCc2ccc(Cl)cc2)cc1`, the growth was 109% (10 µM) and 1.46% (active) (100 µM). `O=C(CNC1C2CC3CC(C2)CC1C3)Sc1nnc2sc3ccccc3n12` (stereo not drawn): the growth (10 µM unless noted) was 102%.

With `CN1CCN(Cc2ccc(NC(=O)c3cncc(C#Cc4c(N)ncc5cc(F)ccc45)c3)cc2C(F)(F)F)CC1`, the growth (10 µM unless noted) was 55.6%. Turning to `CN(C)C(=O)c1ccc(SC(=S)NCc2ccccc2)cc1`, the growth reads like this: (10 µM) 93.9%; (100 µM) -27.4% (active). In the case of `Cc1ccc2c(C(C[N+](=O)[O-])c3ccccc3)c(-c3ccccc3)[nH]c2c1` (stereo not drawn), the growth (10 µM unless noted) was -9.08% [9.5 µM] (active). For `CCN1C(=S)N(c2ccccc2)C2NC(=O)N(/N=C/C=C/c3ccccc3OC)C21` (stereo not drawn), the growth (10 µM unless noted) was 79%. On to `CCCCCCCCCCCCCCCc1ccc(Cl)c(O)c1Cl` (tested in a mixture with another compound), for which the growth is, setting by setting: (0.25 µM) 8.94% (active); (10 µM) 103%. `O=C(Nc1cccc(Br)c1)Oc1cccc2cccnc12`: the growth is 103% (10 µM) and -8.71% (active) (100 µM).

In the case of `COc1ccc(-c2cscc2N)cc1`, the growth runs as follows: (10 µM) 96.4%; (100 µM) 38.7%. On to `CC(C)(C)c1cc(NC(=O)Cc2ccc(-c3cnc4cc(-c5cnn(CCN6CCOCC6)c5)ccc4n3)cc2)no1`, for which the growth is 22.2% (10 µM) and -1.53% (active) (30 µM).

Turning to `CCc1ccccc1-n1c(N)c(C#N)c(-c2ccc(OC)c(OC)c2)c(C#N)c1=O`, the growth is 107% (10 µM) and 47.4% (100 µM). On to `CNC(=O)c1cc(Oc2ccc(CC(=O)Nc3cc(C(C)(C)C)nn3C)cc2)ccn1`, for which the growth reads like this: (1 µM) 28.7%; (10 µM) 2.05% (active); (30 µM) 19.7%. Take `CC#C[C@]1(O)CC[C@H]2[C@@H]3CCC4=CC(=O)CCC4=C3[C@@H](c3ccc4c(c3)OCO4)C[C@@]21C`: the growth runs as follows: (10 µM) 66.6%; (100 µM) -15.2% (active).

With `CC(=O)/C=C/c1ccc(N(C)Cc2ccc(C(C)(C)C)cc2)cc1`, the growth is, setting by setting: (10 µM) 86%; (100 µM) -71.8% (active). With `O=c1ccn2c(n1)OC1CC2OC1COC(c1ccccc1)(c1ccccc1)c1ccccc1` (stereo not drawn), the growth (10 µM) is 102% and the growth (100 µM) is 56.9%. For the molecule `O=C(O)c1sccc1O`, the growth (10 µM) is 76.3% and the growth (100 µM) was 10.8%. Consider `Oc1[nH]c2ccc(Cl)cc2c1/C=c1/ccc2c(c1)N=C(c1cc(F)cc(F)c1)N=2`, for which the growth (10 µM unless noted) is 53%. As to `COc1ccc(C(=O)/C=C/c2ccc(OCc3ccc(Cl)cc3)cc2)cc1OC`, the growth was 83.3% (10 µM) and 27.8% (100 µM). Turning to `COc1ccc(Cl)cc1C(=O)NCCc1ccc(S(=O)(=O)NC(=O)NC2CCCCC2)cc1`, the growth runs as follows: (10 µM) 103% and 118%; (100 µM) 63.2%. Regarding `COc1ccc(C(=O)/C=C/c2ccc(OCc3cccc(C(F)(F)F)c3)c(OC)c2)cc1OC`, the growth runs as follows: (10 µM) 68.9%; (100 µM) -2.26% (active).

Regarding `O=C(Nc1c(Cl)cccc1Cl)Oc1cccc2cccnc12`, the growth is, setting by setting: (10 µM) 19.5%; (100 µM) -0.346% (active). Turning to `Cc1[nH]c(-c2nc3ccccc3[nH]2)c(C)c1C(=O)NC(C)C1CCCCC1` (stereo not drawn), the growth is 59.8% (10 µM) and -87.1% (active) (100 µM). Take `CS/C(=C\c1ccc(C(=O)c2ccc(C)cc2)n1C)S(C)=O` (stereo not drawn): the growth reads like this: (10 µM) 86.1%; (100 µM) 30.8%. In the case of `CN(C)CCNc1ncc(F)c(-c2cnc3cc(-c4cnn(C)c4)ccn23)n1`, the growth by setting is: (0.005 µM) 103%; (30 µM) 84.5%.

As for `COc1cccc2c1C(=O)c1c(O)c3c(c(O)c1C2=O)C[C@@](O)(C(=O)CO)C[C@@H]3OC1CC(N)C(O)C(C)O1` (stereo partly drawn), the growth (0.0025 µM) is 95.2% and the growth (2.5 µM) was 10.4%. Turning to `CC(C)[N+](C)(C)CC(O)COc1cccc2ccccc12` (stereo not drawn), the growth (10 µM unless noted) is 104%. On to `COc1cc(-c2nc(-c3ccccc3)[nH]c2-c2ccnc(NCCCNS(=O)(=O)c3cccc(F)c3)n2)ccc1Cl`, for which, for the setting “10 µM unless noted”, the growth is 43.2%. For `CCN(Cc1ccccc1)c1ccc(/C=C2\COc3ccccc3C2=O)cc1`, the growth is, setting by setting: (10 µM) 118%; (100 µM) 7.2% (active). For the molecule `O=c1ccn(C2CC(O)C(COC(c3ccccc3)(c3ccccc3)c3ccccc3)O2)c(=O)[nH]1` (stereo not drawn), the growth was 101% (10 µM) and 41.5% (100 µM).

As for `COC(=O)c1cnc2c(c1)Oc1ccccc1-c1ccnn1-2`, where the note is “10 µM unless noted”, the growth was 101%. As for `O=C(O)c1c(Cl)c(Cl)c(Cl)c(Cl)c1-c1c2cc(I)c(=O)c(I)c-2oc2c(I)c(O)c(I)cc12`, the growth was 115% and 111% and 77.5% (10 µM); -39.6% (active) (100 µM). Turning to `CC(=O)O[C@H]1C(=O)[C@@]2(C)[C@H]([C@H](OC(=O)c3ccccc3)[C@]3(O)C[C@H](OC(=O)[C@H](O)[C@@H](NC(=O)c4ccccc4)c4ccccc4)C(C)=C1C3(C)C)[C@]1(OC(C)=O)CO[C@@H]1C[C@@H]2O`, the growth by setting is: (2.5 µM) -25.5% (active); (5 µM) -21.9% (active); (10 µM) -19.1% (active). Take `CC1(C)OB(c2ccc(Cn3cc(F)c(=O)[nH]c3=O)cc2)OC1(C)C`: the growth by setting is: (10 µM) 105%; (50 µM) 13%.

For the molecule `NS(=O)(=O)c1ccc(-n2nc(-c3ccc(Cl)cc3)c3ccccc3c2=O)cc1`, the growth (10 µM unless noted) is 104%. As to `O=C(/C=C/c1cccc(Oc2ccc(Cl)cc2)c1)c1ccccc1`, the growth by setting is: (10 µM) 110%; (100 µM) -36.3% (active). As for `O=c1[nH]cc(F)c(=O)[nH]1`, the growth was 64.4% (10 µM) and 58.6% (50 µM). On to `COc1ccc(C(C)=C(c2ccc(OCCN3CCCCCC3)cc2)c2ccc(OCCN3CCCCCC3)cc2)cc1`, for which the growth (10 µM unless noted) is -69.5% (active).
